# Key:
# Settings in all cases: concentration: 1 μM, replicates: in singlicate; n = 1
# MRCKA = test system: MRCKA
# MRCKB = test system: T1, MRCKB
# T1 construct: gene CDC42BPB
# MST1R = test system: MST1R
# MST1 = test system: T2, MST1
# T2 construct: gene STK4
# MST2 = test system: T3, MST2
# T3 construct: gene STK3
# MST3 = test system: T4, MST3
# T4 construct: gene STK24
# MST4 = test system: MST4
# MTOR = test system: MTOR
# MUSK = test system: MUSK
# MYLK2 = test system: MYLK2
# MYLK4 = test system: MYLK4
# MYLK = test system: MYLK
# MYO3A = test system: MYO3A
# MYO3B = test system: MYO3B
# NDR1 = test system: T5, NDR1
# T5 construct: gene STK38
# NDR2 = test system: NDR2
# NEK10 = test system: NEK10
# NEK11 = test system: NEK11
# NEK1 = test system: NEK1
# NEK2 = test system: NEK2
# 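Note: KINOMEscan kinase panel screen.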
compound,measurement,setting,value
Cl.Fc1ccccc1COc1ccc(Nc2ncnc3ccc(-c4nnc(C(F)(F)F)o4)cc23)cc1Cl [GW424170],%Inh,MRCKA,7%
same,%Inh,MRCKB,0%
same,%Inh,MST1R,18%
same,%Inh,MST1,0%
same,%Inh,MST2,0%
same,%Inh,MST3,0%
same,%Inh,MST4,0%
same,%Inh,MTOR,0%
same,%Inh,MUSK,0%
same,%Inh,MYLK2,0%
same,%Inh,MYLK4,0%
same,%Inh,MYLK,0%
same,%Inh,MYO3A,0%
same,%Inh,MYO3B,0%
same,%Inh,NDR1,0%
same,%Inh,NDR2,16%
same,%Inh,NEK10,0%
same,%Inh,NEK11,0%
same,%Inh,NEK1,0%
same,%Inh,NEK2,0%
COc1ccc(Nc2nccc(N3CCC(NC(=O)c4cccc(NC(C)=O)c4)C3)n2)cc1 (centres unmarked) [GSK1379732],%Inh,MRCKA,0%
same,%Inh,MRCKB,0%
same,%Inh,MST1R,34%
same,%Inh,MST1,0%
same,%Inh,MST2,10%
same,%Inh,MST3,13%
same,%Inh,MST4,0%
same,%Inh,MTOR,8%
same,%Inh,MUSK,0%
same,%Inh,MYLK2,8%
same,%Inh,MYLK4,6%
same,%Inh,MYLK,29%
same,%Inh,MYO3A,37%
same,%Inh,MYO3B,0%
same,%Inh,NDR1,15%
same,%Inh,NDR2,10%
same,%Inh,NEK10,24%
same,%Inh,NEK11,48%
same,%Inh,NEK1,6%
same,%Inh,NEK2,6%
COc1ccc(Nc2nccc(N3CCC(NC(=O)Nc4ccc5c(c4)OCO5)C3)n2)cc1 (centres unmarked) [GSK1379745],%Inh,MRCKA,11%
same,%Inh,MRCKB,0%
same,%Inh,MST1R,0%
same,%Inh,MST1,6%
same,%Inh,MST2,0%
same,%Inh,MST3,32%
same,%Inh,MST4,0%
same,%Inh,MTOR,35%
same,%Inh,MUSK,17%
same,%Inh,MYLK2,6%
same,%Inh,MYLK4,0%
same,%Inh,MYLK,25%
same,%Inh,MYO3A,0%
same,%Inh,MYO3B,3%
same,%Inh,NDR1,0%
same,%Inh,NDR2,0%
same,%Inh,NEK10,0%
same,%Inh,NEK11,0%
same,%Inh,NEK1,0%
same,%Inh,NEK2,0%
O=C(Nc1n[nH]c2nc(-c3ccco3)c(Br)cc12)c1ccc(CN2CCCC2)cc1.O=C(O)[C@H](O)[C@@H](O)C(=O)O [SB-742352],%Inh,MRCKA,0%
same,%Inh,MRCKB,0%
same,%Inh,MST1R,0%
same,%Inh,MST1,0%
same,%Inh,MST2,17%
same,%Inh,MST3,0%
same,%Inh,MST4,9%
same,%Inh,MTOR,0%
same,%Inh,MUSK,9%
same,%Inh,MYLK2,96.3%
same,%Inh,MYLK4,5%
same,%Inh,MYLK,83%
same,%Inh,MYO3A,0%
same,%Inh,MYO3B,8%
same,%Inh,NDR1,0%
same,%Inh,NDR2,0%
same,%Inh,NEK10,0%
same,%Inh,NEK11,0%
same,%Inh,NEK1,0%
same,%Inh,NEK2,6%
OCCOCCn1ccc2ncnc(Nc3ccc(Oc4cccc(Cl)c4)c(Cl)c3)c21,%Inh,MRCKA,0%
same,%Inh,MRCKB,0%
same,%Inh,MST1R,0%
same,%Inh,MST1,0%
same,%Inh,MST2,0%
same,%Inh,MST3,0%
same,%Inh,MST4,0%
same,%Inh,MTOR,46%
same,%Inh,MUSK,0%
same,%Inh,MYLK2,0%
same,%Inh,MYLK4,0%
same,%Inh,MYLK,0%
same,%Inh,MYO3A,0%
same,%Inh,MYO3B,0%
same,%Inh,NDR1,30%
same,%Inh,NDR2,0%
same,%Inh,NEK10,0%
same,%Inh,NEK11,0%
same,%Inh,NEK1,0%
same,%Inh,NEK2,0%
c1ccc(-c2ccc3c(-c4ccnc(Nc5ccc6c(c5)OCCO6)n4)cnn3n2)cc1 [GW818941],%Inh,MRCKA,11%
same,%Inh,MRCKB,6%
same,%Inh,MST1R,41%
same,%Inh,MST1,23%
same,%Inh,MST2,4%
same,%Inh,MST3,1%
same,%Inh,MST4,0%
same,%Inh,MTOR,17%
same,%Inh,MUSK,16%
same,%Inh,MYLK2,27%
same,%Inh,MYLK4,0%
same,%Inh,MYLK,11%
same,%Inh,MYO3A,15%
same,%Inh,MYO3B,0%
same,%Inh,NDR1,11%
same,%Inh,NDR2,0%
same,%Inh,NEK10,19%
same,%Inh,NEK11,0%
same,%Inh,NEK1,0%
same,%Inh,NEK2,0%
COC(=O)c1c(-c2ccccc2)c2cc(Cl)ccc2c(=O)n1Cc1ccc(S(C)(=O)=O)cc1,%Inh,MRCKA,0%
same,%Inh,MRCKB,0%
same,%Inh,MST1R,24%
same,%Inh,MST1,1%
same,%Inh,MST2,18%
same,%Inh,MST3,7%
same,%Inh,MST4,0%
same,%Inh,MTOR,0%
same,%Inh,MUSK,0%
same,%Inh,MYLK2,0%
same,%Inh,MYLK4,5%
same,%Inh,MYLK,34%
same,%Inh,MYO3A,0%
same,%Inh,MYO3B,0%
same,%Inh,NDR1,0%
same,%Inh,NDR2,0%
same,%Inh,NEK10,13%
same,%Inh,NEK11,0%
same,%Inh,NEK1,0%
same,%Inh,NEK2,83%
